# Data reported in PubChem BioAssay (NCATS).
# Values joined by “and” are separate entries in the source; they are usually repeats but may differ in a detail not shown here. Equal values may be shown once. Results filed as inconclusive are left out. Some structures have more than one record in an assay (separate samples or runs), and their calls can disagree. A number with no mark means an inactive call. The call rests on the fitted dose curve; in most records, active means well fitted inhibition curve with a large enough effect; inconclusive means small, poorly fitted or top-dose-only effect; inactive means flat fitted curve, though single readings scatter.
# Test: Drug repurposing screens with cells derived from glioblastoma tumor samples (AID 1345199); further: nearly all actives have a fitted effect of over 40% in size
# Settings: GBM patient neurospheres viability, ATP luminescence, 48 h; at 20 µM (top of the series); tumour line C
# Outline: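 Primary testing used CD133+ neurospheres from four GBM patients, seven concentrations, 48 h exposure and ATP-based viability; confirmation added three slower-growing patient lines.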
# On the % scale 0 is the no-effect control and ±100 the full control effect.
row,SMILES,"activity, negative = cell killing [%]"
1,CC(=O)CC(c1ccc([N+](=O)[O-])cc1)c1c(O)c2ccccc2oc1=O (stereo not drawn),0.914
2,O=C(OCCOCCO)c1ccccc1Nc1cccc(C(F)(F)F)c1,-19.4
3,CN1CCCC(CC2c3ccccc3Sc3ccccc32)C1 (stereo not drawn),5.58
4,C/C=C(/C(=C/C)c1ccc(O)cc1)c1ccc(O)cc1,-5.62
5,CC(=O)c1ccc2c(c1)N(CCCN1CCC(CCO)CC1)c1ccccc1S2,17.8
6,CC(=O)OCC(=O)[C@@]1(O)[C@H](C)C[C@H]2[C@@H]3CCC4=CC(=O)C=C[C@]4(C)[C@@]3(F)[C@@H](O)C[C@@]21C,-1.02

# Same assay, conditions: GBM patient neurospheres viability, ATP luminescence, 48 h; at 21.2 µM (top of the series); tumour line B
row,SMILES,"activity, negative = cell killing [%]"
1,CC(=O)CC(c1ccc([N+](=O)[O-])cc1)c1c(O)c2ccccc2oc1=O (stereo not drawn),-11
2,O=C(OCCOCCO)c1ccccc1Nc1cccc(C(F)(F)F)c1,0.602
3,C/C=C(/C(=C/C)c1ccc(O)cc1)c1ccc(O)cc1,-8.12
4,CC(=O)c1ccc2c(c1)N(CCCN1CCC(CCO)CC1)c1ccccc1S2,-21.7
5,CC(=O)OCC(=O)[C@@]1(O)[C@H](C)C[C@H]2[C@@H]3CCC4=CC(=O)C=C[C@]4(C)[C@@]3(F)[C@@H](O)C[C@@]21C,-13.3

# Same assay, conditions: GBM patient neurospheres viability, ATP luminescence, 48 h; at 21.2 µM (top of the series); tumour line D
row,SMILES,"activity, negative = cell killing [%]"
1,CC(=O)CC(c1ccc([N+](=O)[O-])cc1)c1c(O)c2ccccc2oc1=O (stereo not drawn),-16.8
2,O=C(OCCOCCO)c1ccccc1Nc1cccc(C(F)(F)F)c1,-4.96
3,C/C=C(/C(=C/C)c1ccc(O)cc1)c1ccc(O)cc1,-22.4
4,CC(=O)OCC(=O)[C@@]1(O)[C@H](C)C[C@H]2[C@@H]3CCC4=CC(=O)C=C[C@]4(C)[C@@]3(F)[C@@H](O)C[C@@]21C,-10.9

# Same assay, conditions: GBM patient neurospheres viability, ATP luminescence, 48 h; at 45.9 µM (top of the series); tumour line B
row,SMILES,"activity, negative = cell killing"
1,COc1cc(/C=C/C(=O)O[C@H]2CC[C@]34C[C@]35CC[C@]3(C)[C@@H]([C@H](C)CCC=C(C)C)CC[C@@]3(C)[C@@H]5CC[C@H]4C2(C)C)ccc1O,-21.5%
2,O=c1ccc2ccccc2o1,-10.7%
3,COc1cc(-c2ccc(=O)[nH]n2)ccc1OC(F)F,-9.45%
4,c1ccc(CNCCNCc2ccccc2)cc1,-9.72%
5,Cc1nc2n(c(=O)c1CCN1CCC(c3noc4cc(F)ccc34)CC1)CCC[C@H]2O,-11%
6,O=C(Nc1ccc(Cl)c(Cl)c1)C1CC1,-26.9%
7,c1ccc(-c2ccc(C(c3ccccc3)n3ccnc3)cc2)cc1 (stereo not drawn),-29.4%
8,CNC(=O)CN(CCN(CCN(CC(=O)[O-])CC(=O)NC)CC(=O)[O-])CC(=O)[O-].O.[Gd+3],8.28% and -4.12%
9,CC(=O)OCC(=O)[C@@]1(O)[C@H](C)C[C@H]2[C@@H]3CCC4=CC(=O)C=C[C@]4(C)[C@@]3(F)[C@@H](O)C[C@@]21C,1.42%

# Same assay, conditions: GBM patient neurospheres viability, ATP luminescence, 48 h; at 45.9 µM (top of the series); tumour line D
row,SMILES,"activity, negative = cell killing"
1,COc1cc(/C=C/C(=O)O[C@H]2CC[C@]34C[C@]35CC[C@]3(C)[C@@H]([C@H](C)CCC=C(C)C)CC[C@@]3(C)[C@@H]5CC[C@H]4C2(C)C)ccc1O,-21.3%
2,O=c1ccc2ccccc2o1,-11.2%
3,COc1cc(-c2ccc(=O)[nH]n2)ccc1OC(F)F,-28.9%
4,c1ccc(CNCCNCc2ccccc2)cc1,-12.2%
5,Cc1nc2n(c(=O)c1CCN1CCC(c3noc4cc(F)ccc34)CC1)CCC[C@H]2O,-35.1%
6,CNC(=O)CN(CCN(CCN(CC(=O)[O-])CC(=O)NC)CC(=O)[O-])CC(=O)[O-].O.[Gd+3],7.83% and 10.5%
7,CC(=O)OCC(=O)[C@@]1(O)[C@H](C)C[C@H]2[C@@H]3CCC4=CC(=O)C=C[C@]4(C)[C@@]3(F)[C@@H](O)C[C@@]21C,-14.4%

# Same assay, conditions: GBM patient neurospheres viability, ATP luminescence, 48 h; at 46 µM (top of the series); tumour line A
row,SMILES,"activity, negative = cell killing [%]"
1,COc1cc(/C=C/C(=O)O[C@H]2CC[C@]34C[C@]35CC[C@]3(C)[C@@H]([C@H](C)CCC=C(C)C)CC[C@@]3(C)[C@@H]5CC[C@H]4C2(C)C)ccc1O,-29.3
2,O=c1ccc2ccccc2o1,-35.1
3,N[C@H](Cc1c[nH]c2ccccc12)C(=O)O,21.7
4,CNC(=O)CN(CCN(CCN(CC(=O)[O-])CC(=O)NC)CC(=O)[O-])CC(=O)[O-].O.[Gd+3],-5.02

# Same assay, conditions: GBM patient neurospheres viability, ATP luminescence, 48 h; at 46.1 µM (top of the series); tumour line C
row,SMILES,"activity, negative = cell killing"
1,COc1cc(/C=C/C(=O)O[C@H]2CC[C@]34C[C@]35CC[C@]3(C)[C@@H]([C@H](C)CCC=C(C)C)CC[C@@]3(C)[C@@H]5CC[C@H]4C2(C)C)ccc1O,-22.4%
2,O=c1ccc2ccccc2o1,13.9%
3,COc1cc(-c2ccc(=O)[nH]n2)ccc1OC(F)F,-14.1%
4,COc1cc2c(cc1OC)[C@@H]1CC(=O)[C@@H](CC(C)C)CN1CC2,1.4%
5,N[C@H](Cc1c[nH]c2ccccc12)C(=O)O,0.799%
6,COc1ccc(/C=C/C(=O)c2ccc(OC)cc2OC)cc1,-59.7%
7,c1ccc(CNCCNCc2ccccc2)cc1,-25.1%
8,NC(=O)C(=O)N/N=C/c1ccc([N+](=O)[O-])o1,10.3%
9,Cc1nc2n(c(=O)c1CCN1CCC(c3noc4cc(F)ccc34)CC1)CCC[C@H]2O,-8.74%
10,Clc1ccc2c(c1)CCc1cccnc1C2=C1CCNCC1,0.244%
11,Cc1c(C)n(Cc2ccccc2)c2ccc(C(=O)OCCN(C)C)cc12,-16.7%
12,CNC(=O)CN(CCN(CCN(CC(=O)[O-])CC(=O)NC)CC(=O)[O-])CC(=O)[O-].O.[Gd+3],-11.8% and -0.805%
13,CC(=O)OCC(=O)[C@@]1(O)[C@H](C)C[C@H]2[C@@H]3CCC4=CC(=O)C=C[C@]4(C)[C@@]3(F)[C@@H](O)C[C@@]21C,-7.18%
